Compound activity (PubChem)
In the library only some 8.8% were active in any assay of this set; here they are far more common.
IL1B secr inh = inflammasome signaling inhibition, IL-1 beta readout. THP-1 LPS/ATP IL-1B secretion, AlphaLISA, 16 h; active compounds read low. activity change, % at 57.5 µM. 4.7% of 360,000 active. AID 743279; in the data active means activity change below about -50%; inconclusive means mostly about -30% to -49%
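Secreted IL-1B measured by AlphaLISA bead assay after 16 h compound exposure of THP-1 cells; compounds (final up to 57.5 uM) added 1 h before LPS (250 ng/mL) and ATP (1.25 mM) stimulation; lower signal means less secretion.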
KB-3-1 cytotox = KB-3-1 parental cell cytotoxicity; AID 1347075; 1.4% of 400,000 active; Potency, µM (highest dose often 46.1 µM), usual class: cytotoxic; KB-3-1 viability, CellTiter-Glo ATP luminescence, 72 h; further: nearly all actives have a fitted effect of over 60% in size
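Cells are dispensed, compounds pinned in, plates held at 37 °C for 72 h, then CellTiter-Glo is added and luminescence read after 10 minutes. Cell line: parental KB-3-1 in phenol-red-free DMEM, 10% FBS.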
KB-V1 cytotox = kills drug-selected multidrug resistant KB-V1 cells. KB-V1 MDR cells viability, CellTiter-Glo, 72 h. Potency, µM (top dose mostly 46.1 µM), hits mostly cytotoxic. 3.4% of 400,000 active. AID 1347076; further: nearly all actives have a fitted effect of over 60% in size
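Compound-treated KB-V1 multidrug-resistant cells, 72 h, 37 degrees C; viability by CellTiter-Glo. Fitted qHTS curves give the values.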
HT1080NT lethal = kills 2HG-producing HT-1080-NT fibrosarcoma cells | HT-1080-NT fibrosarcoma viability, CellTiter-Glo ATP luminescence, 48 h | Potency, µM (top dose mostly 46.1 µM), hits mostly cytotoxic | 1.6% of 360,000 active | AID 686970;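 further: NT is the 2HG producing partner of a matched IDH1 knockdown line; nearly all actives have a fitted effect of over 55% in size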
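Read-out is CellTiter-Glo luminescence after 10 minutes at room temperature, following 48 hours' compound treatment of HT-1080-NT cells (750 cells/well, RPMI, 5% FBS, 37 degrees C).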
HT1080 IDH1KD tx = toxicity to HT-1080 IDH1 knockdown cells (counter line) | HT-1080 IDH1 knockdown viability, ATP luminescence, 48 h | Potency, µM (highest dose often 46.1 µM), actives largely listed as cytotoxic | 2% of 360,000 active | AID 686971
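In this qHTS, HT-1080 cells depleted of IDH1 are exposed for 48 h at 37 °C to compound titrations. Toxicity is scored from CellTiter-Glo luminescence, with DMSO as full viability and medium alone as none.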
Hits are given with their value; – = inactive; ? = inconclusive; · = not tested or not shown. Unless noted, the call rests on the fitted dose curve; in most records, active means well fitted curve in the direction sought with a large enough effect; inconclusive means small, poorly fitted or top-dose-only effect, or another doubt; inactive means no such curve, though single readings can be large; an effect the other way counts as inactive or inconclusive.

SMILES	IL1B secr inh	KB-3-1 cytotox	KB-V1 cytotox	HT1080NT lethal	HT1080 IDH1KD tx
C/C(=N\Nc1ccccc1)c1c(O)cc(C)oc1=O	–	–	–	?	12µM
NC1=NC(c2ccccc2C(F)(F)F)N(c2ccc(F)c(Cl)c2)C(N)=N1 (configuration not stated)	–	–	–	–	–
O=C(O)CCCC(=O)N1N=C(c2ccccc2)CC1c1ccc2c(c1)OCO2 (configuration not stated)	–	–	–	–	–
Cc1ccc(S(=O)(=O)N(C)C[C@@H]2OCc3cnnn3CCCC(=O)N([C@H](C)CO)C[C@@H]2C)cc1	–	–	–	–	–
Cn1c(=S)c2[nH]c(SCC3CCCO3)nc2n(C)c1=O (configuration not stated)	-87.6	?	–	–	–
CC1(C)C(=O)C=CC(=O)C(C)(C)C(=O)C=CC(=O)C(C)(C)C2=CC=C(O2)C(C)(C)C(=O)C=CC1=O	-97	?	–	–	?
COc1ccc(-c2nc(C#N)c(N3CCCCC3)o2)cc1	–	–	–	–	–
O=C(CCCCCN1C(=O)c2cccc3cccc(c23)C1=O)NCc1cccnc1	·	–	?	2.9µM	2.3µM
Cc1ccc(S(=O)(=O)N2CC3(O)CN(C(=O)OC(C)C)N(C(=O)OC(C)C)CC3(OC(=O)Nc3cccs3)C2)cc1 (configuration not stated)	-80	–	–	–	–
COc1ccc2nc(N=Nc3ccc(N(C)C)cc3)sc2c1	–	13µM	?	–	–
O=C(C[n+]1cccc2cc(Cl)ccc21)c1ccc2ccccc2c1	·	?	–	·	·
CCn1cc(CN2CCCC(CO)(Cc3ccc(F)cc3)C2)c2ccccc21 (configuration not stated)	-65.3	–	–	?	18.4µM
O=C(COC(=O)c1cc(=O)[nH]c2ccccc12)Nc1ccc(F)cc1	–	·	·	–	–
Cc1cc(-c2ccc(C)c(S(=O)(=O)N3CCN(c4ccc(F)cc4)CC3)c2)on1	–	?	–	–	–
COc1ccc(N=Cc2nc(-c3ccco3)oc2O)cc1	–	–	–	–	?
COc1ccccc1CN(C)CC(=O)Nc1cccc(S(=O)(=O)N2CCCCC2)c1	–	–	?	–	–
O=C(CN(c1ccc(F)cc1)S(=O)(=O)c1ccccc1)NCCSC1CCCCC1	-58.9	?	–	?	?
CSCCOC(=O)C1=C(C)NC(=O)NC1c1ccc2c(c1)OCO2 (configuration not stated)	–	–	–	–	–
Cc1c(-c2nc(N)nc(Nc3ccccc3F)n2)oc2ccccc12	–	–	16.4µM	–	–
CCC(NC(=O)CCCc1ccccc1)c1ccccc1 (configuration not stated)	–	–	18µM	–	–
CCN(C)C1CN(Cc2cn(CCCOC)nn2)S(=O)(=O)C1 (configuration not stated)	–	–	–	–	–
CC(C)CC(N)c1csc(Nc2cnccn2)n1 (configuration not stated)	–	–	–	–	–
COC(=O)c1cc(=O)n(CCc2ccc(OC)cc2)c(=Nc2ccc(F)c(Cl)c2)s1	·	?	–	21µM	?
CCCCC1=CC2=CC(=O)C(C)(OC(=O)CC)C(=O)C2=CN1CCc1ccc(Br)cc1 (configuration not stated)	–	–	–	–	–
CC(=O)c1cccc(NC(=O)C2Cc3c(-c4cccc(C(C)=O)c4)ccnc3O2)c1 (configuration not stated)	–	–	20.6µM	–	–
SMILES	IL1B secr inh	KB-3-1 cytotox	KB-V1 cytotox	HT1080NT lethal	HT1080 IDH1KD tx
CCc1ccc2nc(-c3cccc(C)c3)nc(SCC(=O)NCC3CCCO3)c2c1 (configuration not stated)	–	–	2.59µM	–	–
CCN(CC)CCOc1ccccc1OC	–	–	–	–	–
CCOC(=O)/C=C/C(=O)Nc1ccc(S(=O)(=O)N2CCc3ccccc32)cc1	?	–	?	–	–
CN(C)c1ccc(NC(=O)CSc2nc(N)c(C(=O)Nc3ccc(N(C)C)cc3)s2)cc1	?	–	–	–	?
COCCNC(=O)C1(C)CCCN(C(=O)c2ccc(C(F)(F)F)cc2)C1 (configuration not stated)	–	–	–	–	–
O=C(c1cnn2c(-c3ccccc3)cc(-c3ccccc3)nc12)N1CCN(Cc2ccccc2)CC1	–	?	–	–	–
CC(=O)c1cccc(-c2ccnc3c2CC(C(=O)Nc2cccc(NS(C)(=O)=O)c2)O3)c1 (configuration not stated)	–	?	–	?	18.4µM
Cc1ccc(Cn2ccc(NC(=O)c3nn(C)cc3[N+](=O)[O-])n2)cc1	-101	?	10µM	?	?
COc1cc(-c2nnc(SCc3ccccc3Cl)o2)cc(OC)c1OC	-59	–	2.3µM	–	–
COc1ccccc1OCC(=O)Nc1ccc(S(=O)(=O)Nc2onc(C)c2C)cc1	–	–	–	–	–
Cc1ccc2nc(-c3ccc(NC(=O)Cc4cccs4)cc3)[nH]c2c1	–	–	–	?	?
CCCCC[n+]1cccc2c3ccccc3ccc21	-77	?	–	?	9.2µM
Cc1ccc(C)c2sc(N3CCN(C(=O)c4ccco4)CC3)nc12	·	–	–	·	·
CCOC(=O)CC(NC(=O)CCc1c(C)nc2c(-c3ccccc3)c(C)nn2c1C)c1ccc(C)cc1 (configuration not stated)	·	–	–	·	·
O=C(CSc1ncccn1)N1CCC(Cc2ccccc2)CC1	–	–	?	–	–
Fc1cccc(Cl)c1CNCCSc1nnnn1-c1ccccc1	·	–	–	·	·
CCOc1ccc(S(=O)(=O)NCc2ccc3c(c2)OCO3)cc1C(=O)O	–	–	–	–	–
Cc1noc2ncnc(Oc3cc(Cl)ccc3Cl)c12	-102.2	–	–	?	–
CCCC(=O)N1N=C(c2ccccc2)CC1c1cn(C)c2ccccc12 (configuration not stated)	-56	–	?	–	–
CC(Oc1ccccc1C(N)=O)C(=O)Nc1ccc(S(=O)(=O)N2CCCC2)cc1 (configuration not stated)	–	–	?	–	–
c1ccc(-n2cnc3cc(NCc4ccco4)ccc32)cc1	–	23.1µM	?	?	?
COc1ccc(NC(=O)NC2CCCc3ccccc32)c(OC)c1 (configuration not stated)	–	–	–	–	–
COc1cccc(/C=C/c2nc(C#N)c(NCC(C)C)o2)c1	?	?	?	–	?
Cc1ccc2nc(Cl)c3nnnn3c2c1	-94	?	?	–	13µM
Cc1cccc(C(=O)NCC(c2ccc(F)cc2)N2CCOCC2)c1 (configuration not stated)	–	–	–	?	–
O=C(/C=C/c1ccc(Cl)cc1Cl)NCCSCc1ccccc1	-96	–	–	–	–
CCC1Cc2[nH]c(=S)[nH]c(=O)c2C(c2ccc(F)cc2)O1 (configuration not stated)	–	–	–	–	–
O=C(Cn1ncc(Cl)c(Cl)c1=O)c1ccc2c(c1)OCCO2	-99	?	21µM	?	?
Cn1cc(/C=C/c2cc[n+](C)cc2)c2cc(F)ccc21	–	–	–	?	?
CCNC(=O)c1cccc(NC(=O)c2cc(C3CC3)nc3c2cnn3C(C)C)c1	–	?	–	–	–
